PubChem BioAssay (Tox21)
Inconclusive results are not listed. Unmarked numbers belong to inactive results. The source made the active and inactive calls. Calls come from the whole dose curve; as a rule, active = well fitted activation curve with a large enough effect in the repeat runs; inconclusive = weak or mixed curves, or effect the other way; inactive = no such curve, though single readings can be large or run the other way. Positions of bridges follow the written chain, without caps; N, C: chain ends. Non-standard residues stand in square brackets, D forms with d. Residues, ends and D or L forms follow the SMILES beside them. *: point of attachment. pGlu = O=C1CC[C@@H](C(=O)O)N1; X2 = CC[C@H](C)CCCCC(=O)*; Thz = O=C(O)[C@@H]1CSCN1; Dab = NCC[C@H](N)C(=O)O

Biological target: Estrogen receptor (Homo sapiens) (UniProt P03372)
Experiment: qHTS assay to identify small molecule agonists of the estrogen receptor alpha (ER-alpha) signaling pathway using the BG1 cell line (AID 743079); note: nearly all actives have a fitted effect of over 20% in size
Details: BG1Luc4E2 cells, ERE-luciferase agonist, 22 h; activation: at 70.3 µM (top of the series)
% is set by controls: 0 for no effect and ±100 for the full control effect; potency is the fitted concentration of half-maximal effect.

Sequence of Estrogen receptor (Homo sapiens) (P03372 whole entry, looked up): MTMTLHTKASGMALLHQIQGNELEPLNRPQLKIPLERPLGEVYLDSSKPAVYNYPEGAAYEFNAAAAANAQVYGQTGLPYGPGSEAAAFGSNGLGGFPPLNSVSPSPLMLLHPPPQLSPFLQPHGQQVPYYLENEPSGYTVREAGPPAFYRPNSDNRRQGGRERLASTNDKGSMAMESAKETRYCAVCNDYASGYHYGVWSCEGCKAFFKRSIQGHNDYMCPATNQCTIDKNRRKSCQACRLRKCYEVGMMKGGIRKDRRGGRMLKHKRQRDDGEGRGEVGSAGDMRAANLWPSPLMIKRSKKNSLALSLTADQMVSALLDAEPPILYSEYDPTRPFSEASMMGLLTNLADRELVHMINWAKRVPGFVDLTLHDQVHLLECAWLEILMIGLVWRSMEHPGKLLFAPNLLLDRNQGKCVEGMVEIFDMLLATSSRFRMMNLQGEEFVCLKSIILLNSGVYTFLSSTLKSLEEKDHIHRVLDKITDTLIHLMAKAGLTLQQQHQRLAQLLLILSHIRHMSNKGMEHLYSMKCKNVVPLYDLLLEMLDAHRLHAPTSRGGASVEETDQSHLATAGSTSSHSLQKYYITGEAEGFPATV

Row | SMILES | activation | Potency
1 | CS(=O)(=O)NC(=O)CCC/C=C\C[C@H]1C(=O)C[C@@H](O)[C@@H]1/C=C/[C@H](O)COc1ccccc1 | 6.2% | 
2 | c1ccc2cc(C3=NCCN3)ccc2c1 | 1.46% | 
3 | CCC[C@@H]1C[C@@H](C(=O)N[C@@H]([C@H]2O[C@H](SC)[C@H](O)[C@@H](O)[C@H]2O)[C@H](C)Cl)N(C)C1 | -8.15% | 
4 | CCCCC/C=C\CCC(=O)N[C@H]1[C@H](Oc2c3cc4cc2Oc2ccc(cc2Cl)[C@@H](O[C@@H]2O[C@H](CO)[C@@H](O)[C@H](O)[C@H]2NC(C)=O)[C@@H]2NC(=O)[C@H](NC(=O)[C@@H]4NC(=O)[C@H]4NC(=O)[C@@H](Cc5ccc(c(Cl)c5)O3)NC(=O)[C@H](N)c3ccc(O)c(c3)Oc3cc(O)cc4c3)c3ccc(O)c(c3)-c3c(O[C@H]4O[C@H](CO)[C@@H](O)[C@H](O)[C@@H]4O)cc(O)cc3[C@@H](C(=O)O)NC2=O)O[C@H](CO)[C@@H](O)[C@@H]1O | 10.6% | 
5 | O.O=C([O-])CC([S-])C(=O)[O-].[Au+].[Na+].[Na+] (centres undefined) | -5.07% | 
6 | C=CC1=C(C)C2=CC3=NC(=C(CC(=O)[O-])C4=NC(=C(C)C4=C([O-])[O-])C=c4[n-]c(c(C)c4CC)=CC1=N2)C(CCC(=O)[O-])C3C.[Cu+2].[Na+].[Na+].[Na+] (centres undefined) | -9.42% | 
7 | O=C1CC[C@@H](C(=O)N2CSC[C@H]2C(=O)O)N1 ([pGlu]-[Thz]-OH) | 3.67% | 
8 | CN1[C@@H]2CCC[C@H]1CC(NC(=O)c1nn(C)c3ccccc13)C2 (some centres undefined) | -10.8% | 
9 | COc1cc(/C=C/C(=O)N2CCN(CC(=O)N3CCCC3)CC2)cc(OC)c1OC | 0.347% | 
10 | CC(=O)N[C@@H]1C(O[C@H]2O[C@H](C(=O)O)C(O)[C@H](O)[C@H]2O)[C@H](O)[C@@H](CO)O[C@H]1O[C@@H]1C(C(=O)O)O[C@@H](O[C@H]2[C@H](O)[C@@H](CO)OC(O)[C@@H]2NC(C)=O)[C@H](O)[C@H]1O (some centres undefined) | -20.5% | 
11 | COC(=O)[C@H]1[C@H]2C[C@@H]3c4[nH]c5cc(OC)ccc5c4CCN3C[C@H]2C[C@@H](OC(=O)/C=C/c2cc(OC)c(OC)c(OC)c2)[C@@H]1OC | -21.5% [at 32.5 µM] | 
12 | CC(C)[C@H](N)C(=O)OCC(CO)OCn1cnc2c(=O)[nH]c(N)nc21 (some centres undefined) | -10.5% | 
13 | N[C@H](CCC(=O)O)C(=O)O | 5.93% | 
14 | CCOC(=O)Cc1cccc(-c2cc(CCCCCCc3ccc(O[C@H]4O[C@H](COC(C)=O)[C@@H](OC(C)=O)[C@H](OC(C)=O)[C@@H]4OC(C)=O)c(-c4cccc(CC(=O)OCC)c4)c3)ccc2O[C@H]2O[C@H](COC(C)=O)[C@@H](OC(C)=O)[C@H](OC(C)=O)[C@@H]2OC(C)=O)c1 | -19.4% | 
15 | CC1(C)[C@@H]2CC[C@@]1(C)[C@H](OC(=O)CSC#N)C2 | 10.9% | 
16 | OC[C@H]1O[C@@H](n2cnc3c2NC=NC[C@H]3O)C[C@@H]1O | -0.318% | 
17 | CCC(=O)OCC(=O)[C@@]1(OC(=O)CC)[C@@H](C)C[C@H]2[C@@H]3CCC4=CC(=O)C=C[C@]4(C)[C@@]3(Cl)[C@@H](O)C[C@@]21C | 2.63% | 

Row | SMILES | activation | Potency
18 | CC(C)[C@@H](C)/C=C/[C@@H](C)[C@H]1CC[C@H]2/C(=C/C=C3\C[C@@H](O)CC[C@@H]3C)CCC[C@]12C | -15% | 
19 | CC(=O)O[C@H]1CC[C@@]2(C)C(=CC[C@@H]3[C@@H]2CC[C@]2(C)C(c4cccnc4)=CC[C@@H]32)C1 |  | 29.8 µM (active)
20 | CCOC(=O)c1c[nH]c2cc(OCC(C)C)c(OCC(C)C)cc2c1=O | 9.83% | 
21 | Cc1ccc(C2(O)CCN(CCCC(=O)c3ccc(F)cc3)CC2)cc1 | -4.4% | 
22 | CN1c2c(nc(N)[nH]c2=O)NCC1CNc1ccc(C(=O)NC(CCC(=O)O)C(=O)O)cc1 (centres undefined) | -8.54% | 
23 | COc1ccc2cc([C@H](C)CO)ccc2c1 |  | 33.5 µM (active)
24 | CC[C@H](C)CCCCC(=O)N[C@@H](CCN)C(=O)N[C@H](C(=O)N[C@@H](CCN)C(=O)N[C@H]1CCNC(=O)[C@@H]([C@H](C)O)NC(=O)[C@H](CCN)NC(=O)[C@H](CCN)NC(=O)[C@H](CC(C)C)NC(=O)[C@@H](CC(C)C)NC(=O)[C@H](CCN)NC1=O)[C@@H](C)O (X2-[Dab]T[Dab][Dab][Dab][dL]L[Dab][Dab][dT]; lactam 4-C) | 5.27% [at 32.5 µM] | 
25 | N[C@@H](C(=O)N[C@@H]1C(=O)N2C(C(=O)O)=C(Cl)CC[C@H]12)c1ccccc1 | 13% | 
26 | O=P(O)(O)C(O)(Cc1cnc2ccccn12)P(=O)(O)O | -0.0844% | 
27 | CNCC(O)c1ccc(OC(=O)C(C)(C)C)c(OC(=O)C(C)(C)C)c1 (centres undefined) | 3.96% [at 32.5 µM] | 
28 | CN[C@@H]1[C@@H](O)[C@@H](O[C@@H]2[C@@H](O)[C@H](O[C@H]3O[C@H](CN)[C@@H](O)[C@H](O)[C@H]3O)[C@@H](N)C[C@H]2NC(=O)C(O)CN)OC[C@]1(C)O (some centres undefined) | 10.6% | 
29 | CO/N=C(\C(=O)N[C@@H]1C(=O)N2C(C(=O)O)=CCS[C@H]12)c1csc(N)n1 | 2.67% | 
30 | O=C(O)CCC/C=C\C[C@@H]1[C@@H](/C=C/[C@@H](O)COc2cccc(Cl)c2)[C@H](O)C[C@@H]1O | 2.88% | 
31 | CC[C@H]1NC(=O)[C@@H](NC(=O)c2ncccc2O)[C@@H](C)OC(=O)[C@H](c2ccccc2)NC(=O)[C@@H]2CC(=O)CCN2C(=O)[C@H](Cc2ccccc2)N(C)C(=O)[C@@H]2CCCN2C1=O | 6.18% | 
32 | CC(O)[C@H]1CC[C@H]2[C@@H]3CC[C@@H]4C[C@@H](O)CC[C@]4(C)[C@H]3CC[C@]12C (some centres undefined) |  | 9.44 µM (active)
33 | CC(=O)N(CC(C)C(=O)O)c1c(I)cc(I)c(N)c1I (centres undefined) | -4.85% [at 32.5 µM] | 
34 | CCN1C(=O)NC(c2ccccc2)C1=O (centres undefined) | -13.3% [at 32.5 µM] | 
